Source: PubChem BioAssay AID1159580 (chemical genetic matrix, 2015)
Hit rate of the full screen: of about 5,500 compounds, about 2,000 (36%) were called active. Roughly 18% stayed inconclusive and do not appear here. Cut-off read from the data, not from the text of the source: active = normalized growth mostly below about 0.91 (no sharp cut-off); inconclusive = no clear call, values can overlap the other calls; inactive = mostly above about 0.92. This is one part of the list.

Assay: chemical genetic growth profiling, strain panel (AID 1159580);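 note: tested at 20 µM; growth read once vehicle control cultures reached saturation at 30 °C; 1 = growth at the plate median or of vehicle wells; lower values mean less growth of the strain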
Conditions: S. cerevisiae deletion strains, growth OD
[1] = locus YDL101C, strain DUN1, active compounds read low
[2] = locus YHR030C, strain SLT2, active compounds read low

Measured: normalized growth

C=CCC1C(=O)N(S(=O)(=O)c2ccc(Cl)cc2)N=C1CCC (stereo unspecified)
inactive: locus YAR019C, strain CDC15, active compounds read low 0.992 | locus YBL105C, strain PKC1, active compounds read low 0.994 | locus YBR135W, strain CKS1, active compounds read low 0.998 | locus YBR136W, strain MEC1, active compounds read low 0.987 | locus YBR160W, strain CDC28, active compounds read low 0.997 | locus YDL017W, strain CDC7, active compounds read low 0.996 | locus YDL028C, strain MPS1, active compounds read low 0.995 | [1] 0.991 | locus YDL108W, strain KIN28, active compounds read low 0.989 | locus YDL132W, strain cdc53, active compounds read low 0.994 | locus YDL214C, strain PRR2, active compounds read low 0.951 | locus YDR052C, strain DBF4, active compounds read low 0.999 | locus YDR054C, strain cdc34, active compounds read low 0.996 | locus YDR226W, strain ADK1, active compounds read low 0.996 | locus YDR477W, strain SNF1, active compounds read low 0.981 | locus YER123W, strain YCK3, active compounds read low 0.961 | locus YER133W, strain GLC7, active compounds read low 0.986 | locus YFL009W, strain cdc4, active compounds read low 0.993 | locus YFL029C, strain CAK1, active compounds read low 0.984 | locus YFR003C, strain YPI1, active compounds read low 0.996 | locus YFR019W, strain FAB1, active compounds read low 0.977 | locus YFR028C, strain CDC14, active compounds read low 0.991 | locus YGR040W, strain KSS1, active compounds read low 0.97 | locus YGR052W, strain FMP48, active compounds read low 1.06 | locus YGR092W, strain DBF2, active compounds read low 0.997 | [2] 1.05 | locus YHR079C, strain IRE1, active compounds read low 0.97 | locus YHR082C, strain KSP1, active compounds read low 1.01 | locus YHR205W, strain SCH9, active compounds read low 0.972 | locus YIL147C, strain SLN1, active compounds read low 0.992 | locus YJL095W, strain BCK1, active compounds read low 0.993 | locus YJL128C, strain PBS2, active compounds read low 0.943 | locus YJL157C, strain FAR1, active compounds read low 0.983 | locus YJR016C, strain ILV3, active compounds read low 0.994 | locus YJR066W, strain TOR1 (second series), active compounds read low 0.978 | locus YJR066W, strain TOR1, active compounds read low 0.986 | locus YKL048C, strain ELM1, active compounds read low 0.962 | locus YKL067W, strain YNK1, active compounds read low 0.964 | locus YKL101W, strain HSL1, active compounds read low 0.942 | locus YKL193C, strain SDS22, active compounds read low 0.995 | locus YKL203C, strain TOR2, active compounds read low 1.04 | locus YLR113W, strain HOG1, active compounds read low 0.887 | locus YLR133W, strain CKI1, active compounds read low 0.965 | locus YLR403W, strain SFP1, active compounds read low 1 | locus YML070W, strain DAK1, active compounds read low 0.963 | locus YMR001C, strain CDC5, active compounds read low 0.991 | locus YMR205C, strain PFK2 (second series), active compounds read low 0.966 | locus YMR277W, strain FCP1, active compounds read low 0.999 | locus YNL006W, strain LST8, active compounds read low 0.999 | locus YNL020C, strain ARK1, active compounds read low 0.962 | locus YNL161W, strain CBK1, active compounds read low 0.994 | locus YNL183C, strain NPR1, active compounds read low 0.98 | locus YNL207W, strain RIO2, active compounds read low 0.995 | locus YNL222W, strain SSU72, active compounds read low 0.994 | locus YNL307C, strain MCK1 (second series), active compounds read low 0.989 | locus YOL078W, strain AVO1, active compounds read low 0.995 | locus YOL136C, strain PFK27, active compounds read low 0.968 | locus YOR061W, strain CKA2, active compounds read low 0.97 | locus YOR119C, strain RIO1, active compounds read low 1.01 | locus YOR231W, strain MKK1, active compounds read low 0.968 | locus YOR329C, strain SCD5, active compounds read low 0.996 | locus YPL031C, strain PHO85, active compounds read low 0.953 | locus YPL153C, strain RAD53, active compounds read low 0.977 | locus YPL204W, strain HRR25, active compounds read low 0.998 | locus YPL209C, strain IPL1, active compounds read low 0.994 | locus YPL256C, strain CLN2, active compounds read low 0.916 | locus YPR025C, strain CCL1, active compounds read low 0.994 | locus YPR106W, strain ISR1, active compounds read low 0.988 | locus YPR111W, strain DBF20, active compounds read low 0.978 | strain NNK1, active compounds read low 0.982 | strain TSCII, active compounds read low 0.989

NC(=O)C1=C(O)C(=O)N(C2CCCCC2)C1
inactive: locus YAL013W, strain DEP1, active compounds read low 0.992 | locus YBR229C, strain ROT2, active compounds read low 1.01 | [1] 1.02 | locus YDR150W, strain NUM1, active compounds read low 1.03 | locus YEL061C, strain CIN8, active compounds read low 0.995 | locus YGR078C, strain PAC10, active compounds read low 1 | [2] 1.05 | locus YHR087W, strain rtc3, active compounds read low 0.99 | locus YJR043C, strain POL32, active compounds read low 1.02 | locus YJR075W, strain HOC1, active compounds read low 1.01 | locus YKL190W, strain CNB1, active compounds read low 1.01 | locus YLR039C, strain RIC1, active compounds read low 1.02 | locus YLR058C, strain SHM2 (second series), active compounds read low 1.01 | locus YLR085C, strain ARP6, active compounds read low 1.03 | locus YLR262C, strain YPT6, active compounds read low 1 | locus YML094W, strain GIM5, active compounds read low 1 | locus YMR219W, strain ESC1, active compounds read low 1.01 | locus YMR263W, strain SAP30, active compounds read low 1 | locus YNL153C, strain GIM3, active compounds read low 1.01 | locus YNL298W, strain CLA4 (second series), active compounds read low 1.02 | locus YNL322C, strain KRE1, active compounds read low 0.998 | locus YNR030W, strain Alg12, active compounds read low 1.03 | locus YPL055C, strain LGE1, active compounds read low 0.999 | locus YPL241C, strain CIN2, active compounds read low 0.974 | locus YPR135W, strain CTF4, active compounds read low 1.06
